Results taken from the supplement of paper PMC6607015.
Where a name gives a salt, the structure may show the parent alone.

Columns and labels:
Settings in all cases: compound concentration in added solution (µM; 5 µl added to 20 µl cells): 10; 18 h
A431 [1] = assay: LBPA endosome anti-LBPA integrated intensity (sum per cell), Z-score; higher = more LBPA staining
Summary of the method: (§1)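 The data are Z-scores, normalised in AcuityXpress, of integrated LBPA or filipin intensity in each cell, either whole-cell or restricted to LBPA endosomes. HeLa MZ or A431 cells, 3,500 per well in 20 µl, were seeded onto 5 µl of 10 µM compound solution in duplicate 384-well plates and incubated 18 h. Fixed cells were stained and imaged, with intensities extracted by MetaXpress segmentation.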

HeLa MZ [2] = assay: as above
Summary of the method: as §1

A431 [3] = assay: whole-cell filipin (free cholesterol) integrated intensity, Z-score; higher = more cholesterol staining
Summary of the method: as §1

HeLa MZ [4] = assay: as above
Summary of the method: as §1

A431 [5] = assay: filipin (cholesterol) integrated intensity within LBPA endosomes, Z-score; higher = more cholesterol in LBPA endosomes
Summary of the method: as §1

HeLa MZ [6] = assay: as above
Summary of the method: as §1

| SMILES | LBPA endosome anti-LBPA integrated intensity (z-score) (A431 [1]) | LBPA endosome anti-LBPA integrated intensity (z-score) (HeLa MZ [2]) | whole-cell filipin (z-score) (A431 [3]) | whole-cell filipin (z-score) (HeLa MZ [4]) | filipin (z-score) (A431 [5]) | filipin (z-score) (HeLa MZ [6]) |
| --- | --- | --- | --- | --- | --- | --- |
| COC(c1ccccc1)(c1ccccc1)[C@H](Oc1nc(C)cc(C)n1)C(=O)O [Ambrisentan] | -0.48 | -0.16 | -0.0813 | 1.12 | -0.393 | -0.359 |
| C[C@H]1[C@H](NC(=O)/C(=N\OC(C)(C)C(=O)O)c2csc(N)n2)C(=O)N1S(=O)(=O)O [Aztreonam] | -0.461 | -0.629 | -0.642 | -0.428 | -0.521 | -0.607 |
| NC(Cc1cc(I)c(Oc2cc(I)c(O)c(I)c2)c(I)c1)C(=O)O (centres undefined) [Thyroxine (L)] | -0.687 | -1.35 | -1.1 | -0.619 | -0.586 | -0.6 |
| OCCN1CCN(CC/C=C2/c3ccccc3Sc3ccc(Cl)cc32)CC1 [Zuclopenthixol hydrochloride] | 3.18 | 1.68 | 0.421 | 0.439 | 2.79 | 2.86 |
| CC(C)C(=O)Nc1ccc([N+](=O)[O-])c(C(F)(F)F)c1 [Flutamide] | -0.32 | 0.353 | -0.407 | -0.0656 | -0.384 | -0.392 |
| COc1c2occc2c(OC)c2c(=O)cc(C)oc12 [Khellin] | -0.364 | -0.599 | -0.787 | -0.817 | -0.439 | -0.439 |
| NC[C@H]1CC[C@H](C(=O)O)CC1 [Tranexamic acid] | -0.452 | -0.543 | -0.422 | -0.896 | -0.524 | -0.663 |
| CC(=O)c1ccc2c(c1)N(CCCN1CCC(CCO)CC1)c1ccccc1S2 [Piperacetazine] | 4.58 | 1.54 | 2.51 | 1.35 | 3.1 | 3.21 |
| CO[C@@H]1[C@@H](OC(N)=O)[C@@H](O)[C@H](Oc2ccc3c(O)c(NC(=O)c4ccc(O)c(CC=C(C)C)c4)c(=O)oc3c2C)OC1(C)C [Novobiocin sodium salt] | -0.507 | -0.477 | -0.352 | -0.602 | -0.469 | -0.462 |
| CC(C)N1CCN(c2ccc(OCC3COC(Cn4cncn4)(c4ccc(Cl)cc4Cl)O3)cc2)CC1 (centres undefined) [Terconazole] | 3.33 | 2.49 | 1.58 | 1.5 | 3.31 | 4.7 |
| CO[C@@]1(NC(=O)C(C(=O)O)c2ccc(O)cc2)C(=O)N2C(C(=O)O)=C(CSc3nnnn3C)CO[C@@H]21 (some centres undefined) [Moxalactam disodium salt] | -0.477 | 0.127 | -0.129 | 0.413 | -0.413 | -0.25 |
| NCCCCCC(=O)O [Aminocaproic acid] | -0.515 | -0.605 | -0.556 | -0.716 | -0.511 | -0.479 |
| CN1CCCN=C1/C=C/c1cccc(O)c1 [Oxantel pamoate] | -0.563 | -0.852 | -0.857 | -0.729 | -0.5 | -0.659 |
| CN1CCN2c3ncccc3Cc3ccccc3C2C1 (centres undefined) [Mirtazapine] | -0.296 | 0.0872 | -0.206 | 0.74 | -0.391 | 0.392 |
| CO[C@H]1/C=C/O[C@@]2(C)Oc3c(C)c(O)c4c(O)c(c(/C=N/N5CCN(C6CCCC6)CC5)c(O)c4c3C2=O)NC(=O)/C(C)=C\C=C\[C@H](C)[C@H](O)[C@@H](C)[C@@H](O)[C@@H](C)[C@H](OC(C)=O)[C@@H]1C [Rifapentine] | -0.344 | -0.538 | -0.546 | -0.401 | -0.461 | -0.486 |
| Clc1ccc(C(c2ccccc2Cl)C(Cl)Cl)cc1 (centres undefined) [Mitotane] | -0.586 | -1.29 | -0.251 | -0.167 | -0.511 | -0.815 |
| O=C1CN(/N=C/c2ccc(-c3ccc([N+](=O)[O-])cc3)o2)C(=O)N1 [Dantrolene sodium salt] | -0.554 | -0.147 | -1.1 | -0.944 | -0.655 | -0.686 |
| COc1cccc(N(C)C(=S)Oc2ccc3c(c2)CCCC3)n1 [Liranaftate] | 0.29 | -0.439 | -0.212 | 0.593 | -0.0958 | -0.421 |
| Clc1ccc(COC(Cn2ccnc2)c2ccc(Cl)cc2Cl)c(Cl)c1 (centres undefined) [Miconazole] | 0.0492 | 1.55 | 0.107 | 0.176 | -0.0467 | 0.514 |
| CN1CCC(=C2c3ccccc3CC(=O)c3sccc32)CC1 [Ketotifen fumarate] | 0.0746 | 0.508 | 0.273 | -0.159 | 0.289 | 0.175 |
| CC(C)(Sc1cc(C(C)(C)C)c(O)c(C(C)(C)C)c1)Sc1cc(C(C)(C)C)c(O)c(C(C)(C)C)c1 [Probucol] | -0.46 | -0.408 | -0.766 | -0.622 | -0.482 | -0.445 |
| C#C[C@]1(O)CC[C@H]2[C@@H]3CCC4=C(CCC(=O)C4)[C@H]3CC[C@@]21C [Norethynodrel] | -0.487 | -0.658 | -0.784 | -0.871 | -0.48 | -0.512 |
| CCCCC(C)(O)C/C=C/[C@H]1[C@H](O)CC(=O)[C@@H]1CCCCCCC(=O)OC (mixture of isomers) [Misoprostol] | -0.446 | -0.811 | 0.395 | -0.741 | -0.436 | -0.608 |
| CN1CCC(OC(c2ccccc2)c2ccccc2)CC1 [Diphenylpyraline hydrochloride] | 0.268 | 1.06 | 0.89 | 0.448 | 0.505 | 0.456 |
| CN(Cc1cc(Br)cc(Br)c1N)C1CCCCC1 [Bromhexine hydrochloride] | -0.251 | -1.52 | 0.328 | -0.199 | -0.159 | -0.552 |

| SMILES | LBPA endosome anti-LBPA integrated intensity (z-score) (A431 [1]) | LBPA endosome anti-LBPA integrated intensity (z-score) (HeLa MZ [2]) | whole-cell filipin (z-score) (A431 [3]) | whole-cell filipin (z-score) (HeLa MZ [4]) | filipin (z-score) (A431 [5]) | filipin (z-score) (HeLa MZ [6]) |
| --- | --- | --- | --- | --- | --- | --- |
| COc1ccccc1OCCNCC(O)COc1cccc2[nH]c3ccccc3c12 (centres undefined) [Carvedilol] | 4.32 | 3.72 | 2.68 | 3 | 3.9 | 5.27 |
| CC(Cc1cccc(C(F)(F)F)c1)NCCOC(=O)c1ccccc1 (centres undefined) [Benfluorex hydrochloride] | -0.077 | -0.59 | -0.118 | 0.0685 | -0.352 | -0.573 |
| CO[C@@]1(NC(=O)Cc2cccs2)C(=O)N2C(C(=O)O)=C(COC(N)=O)CS[C@@H]21 [Cefoxitin sodium salt] | -0.479 | 0.482 | -0.426 | -0.439 | -0.487 | -0.515 |
| O=C1NCC2(CCN(CCc3ccccc3)CC2)O1 [Fenspiride hydrochloride] | -0.609 | -0.156 | -1.07 | -0.91 | -0.575 | -0.493 |
| O=C1Nc2ccc(Cl)cc2[C@@](C#CC2CC2)(C(F)(F)F)O1 [Efavirenz] | -0.71 | -0.896 | -0.938 | -0.668 | -0.569 | -0.836 |
| CCc1ccc(CCOc2ccc(CC3SC(=O)NC3=O)cc2)nc1 (centres undefined) [Pioglitazone] | -0.492 | -0.449 | -0.697 | -0.748 | -0.5 | -0.629 |
| COc1ccc(CN(CCN(C)C)c2ccccn2)cc1 [Pyrilamine maleate] | -0.379 | 0.813 | -0.723 | -0.374 | -0.426 | 0.0714 |
| NC(=O)C(c1ccccc1)(c1ccccc1)[C@@H]1CCN(CCc2ccc3c(c2)CCO3)C1 [Darifenacin hydrobromide] | 3.46 | 1.76 | 3.28 | 1.47 | 2.87 | 3.06 |
| CC(C)(Oc1ccc(Cl)cc1)C(=O)O [Clofibric acid] | -0.512 | -0.676 | -0.43 | -0.52 | -0.514 | -0.568 |
| Cc1cc(=O)oc2cc(O)ccc12 [Hymecromone] | -0.504 | -0.0954 | -0.674 | -0.684 | -0.459 | -0.528 |
| CN1CCCN=C1/C=C/c1cccs1 [Pyrantel tartrate] | -0.533 | -0.181 | -0.934 | -1.12 | -0.565 | -0.677 |
| Oc1c(I)cc(Cl)c2cccnc12 [Clioquinol] | -0.492 | -0.976 | -0.314 | 0.216 | -0.526 | -0.604 |
| CCN(CC)CCNC(=O)c1cc(Br)c(N)cc1OC [Bromopride] | -0.305 | 0.899 | -0.269 | 0.199 | -0.333 | 0.158 |
| COc1ccc2c(c1)C(=O)N(CCc1ccc(S(=O)(=O)NC(=O)NC3CCCCC3)cc1)C(=O)C2(C)C [Gliquidone] | -0.483 | 0.216 | -0.152 | -0.511 | -0.531 | -0.598 |
| OC[C@H]1O[C@@H](Oc2ccc(O)cc2)[C@H](O)[C@@H](O)[C@@H]1O [Arbutin] | -0.459 | 0.327 | -0.0729 | -0.0721 | -0.436 | -0.605 |
| CN(C)c1ccc(O)c2c1C[C@H]1C[C@H]3[C@H](N(C)C)C(O)=C(C(N)=O)C(=O)[C@@]3(O)C(O)=C1C2=O [Minocycline hydrochloride] | -0.618 | -1.91 | -1.01 | -1.52 | -0.639 | -0.888 |
| COc1ccccc1O [Guaiacol] | -0.278 | 0.0632 | 0.299 | -0.2 | -0.335 | -0.255 |
| CC(=O)NCCCS(=O)(=O)O [Acamprosate calcium] | -0.335 | 0.472 | -0.555 | -0.465 | -0.407 | -0.547 |
| CCn1cc(C(=O)O)c(=O)c2cnc(N3CCCC3)nc21 [Piromidic acid] | -0.472 | -0.684 | -0.293 | 0.123 | -0.374 | -0.418 |
| COc1ccc(CCN(C)CCCC(C#N)(c2ccc(OC)c(OC)c2)C(C)C)cc1OC (centres undefined) [Verapamil hydrochloride] | 2.51 | 2.93 | 2.24 | 0.413 | 2.46 | 1.49 |
| C[C@]12C[C@H](O)[C@H]3[C@@H](CCC4=CC(=O)CC[C@@]43C)[C@@H]1CC[C@@H]2C(=O)CO [Corticosterone] | -0.334 | 0.522 | -0.492 | -0.633 | -0.326 | -0.407 |
| CN(C)CCOC(c1ccc(Cl)cc1)c1ccccn1 (centres undefined) [Carbinoxamine maleate salt] | -0.697 | -0.856 | -0.5 | -0.502 | -0.442 | -0.169 |
| CC(=O)N(CC(O)CO)c1c(I)c(C(=O)NCC(O)CO)c(I)c(C(=O)NCC(O)CO)c1I (centres undefined) [Iohexol] | -0.463 | 0.247 | -0.643 | -0.949 | -0.508 | -0.655 |
| CC#C[C@]1(O)CC[C@H]2[C@@H]3CCC4=CC(=O)CCC4=C3[C@@H](c3ccc(N(C)C)cc3)C[C@@]21C [Mifepristone] | -0.423 | 0.259 | -0.703 | -0.6 | -0.386 | -0.393 |
